Test results from the supplement of paper PMC12669032.
A number with no mark means an inactive call.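 How the source made its calls: active = AUC reduced over 20% with Padj below 0.05 in at least 2 of 3 replicates; inactive = otherwise.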

How the values were obtained:
Roseburia intestinalis = assay: growth AUC relative to DMSO control (median of replicates) (fraction); higher = more growth (less inhibition), active = hit call of the paper; conditions: 20 µM; 24 h
How it was run: (§1)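 Starting at OD600 0.05, gut bacterial monocultures in mGAM were grown anaerobically at 37 °C with 20 µM compound (1% DMSO) under pierced gas-permeable seals. OD600 was read every hour for 24 h, and the lowest OD of each curve was set to 0. Area under the growth curve was normalised to the plate median of solvent-only wells, or to row and column medians on the industrial chemical plate, and the median of three biological replicates grown on separate days is given.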

Streptococcus salivarius = assay: as above; conditions: 20 µM; 24 h
How it was run: as §1

Row | SMILES | growth AUC (Roseburia intestinalis) | growth AUC (Streptococcus salivarius)
1 | CCC(CC)Nc1c([N+](=O)[O-])cc(C)c(C)c1[N+](=O)[O-] | 0.897 | 0.959
2 | CC1(C)CON(Cc2ccccc2Cl)C1=O | 0.896 | 0.87
3 | COCc1cnc(C2=NC(C)(C(C)C)C(=O)N2)c(C(=O)O)c1 (stereo not given) | 0.978 | 0.977
4 | O=S1(=O)OCC2C(CO1)C1(Cl)C(Cl)=C(Cl)C2(Cl)C1(Cl)Cl (stereo not given) | 0.915 | 0.991
5 | CC1(C)C(C=C(Cl)Cl)C1C(=O)OCc1cccc(Oc2ccccc2)c1 (mixture of isomers) | 0.921 | 0.979
6 | O.[Br-].[Br-].c1cc[n+]2c(c1)-c1cccc[n+]1CC2 | 1.04 | 1.01
7 | CCOP(=S)(OCC)SCS(=O)(=O)C(C)(C)C | 1.02 | 0.984
8 | C[C@@H](Oc1ccc(Oc2ccc(C(F)(F)F)cn2)cc1)C(=O)O | 0.99 | 1.05
9 | CC(C)(C)c1ccc(CSc2cnn(C(C)(C)C)c(=O)c2Cl)cc1 | 0.979 | 0.986
10 | COCc1c(F)c(F)c(COC(=O)[C@@H]2[C@@H](C=C(Cl)Cl)C2(C)C)c(F)c1F | 0.979 | 0.986
11 | CCC(C)c1cc([N+](=O)[O-])cc([N+](=O)[O-])c1O (stereo not given) | 0.887 | 0.938
12 | CCCN(CC1CC1)c1c([N+](=O)[O-])cc(C(F)(F)F)cc1[N+](=O)[O-] | 1.06 | 1.03
13 | C#CC(C)(C)NC(=O)c1cc(Cl)cc(Cl)c1 | 0.936 | 0.914
14 | CCNc1nc(Cl)nc(NC(C)C)n1 | 1.09 | 0.966
15 | COCc1c(F)c(F)c(COC(=O)C2C(C=C(C)C)C2(C)C)c(F)c1F (stereo not given) | 1 | 1.06
16 | Cc1cccc2sc3nncn3c12 | 0.976 | 1.02
17 | Clc1c(Cl)c(Cl)c(Cl)c(Cl)c1Cl | 1.01 | 0.999
18 | C[N+](C)(C)CCCl.[Cl-] | 0.994 | 1.03
19 | COP(=S)(OC)Oc1ccc(S(N)(=O)=O)cc1 | 1.03 | 0.985
20 | CC(C)(O)C(Cl)(Cl)Cl.CC(C)(O)C(Cl)(Cl)Cl.O | 1.01 | 1.05
21 | CC(C)OC(=O)C(C(=O)OC(C)C)=C1SCCS1 | 1.06 | 1.02
22 | CCNc1nc(NC(C)(C)C)nc(SC)n1 | 1.07 | 0.984
23 | O=C(OC1CCCCC1)c1ccccc1C(=O)OC1CCCCC1 | 0.983 | 1

Row | SMILES | growth AUC (Roseburia intestinalis) | growth AUC (Streptococcus salivarius)
24 | [Cl][Sn]([c]1ccccc1)([c]1ccccc1)[c]1ccccc1 | 0.0424 (active) | 0.859
25 | C=CCOC(Cn1ccnc1)c1ccc(Cl)cc1Cl.O=S(=O)(O)O (stereo not given) | 0.261 (active) | 0.953
26 | CC1(C)[C@H](C(=O)O[C@H](C#N)c2cccc(Oc3ccccc3)c2)[C@@H]1/C=C\C(=O)OC(C(F)(F)F)C(F)(F)F | 0.962 | 1.07
27 | O=C(Nc1ccccc1-c1ccc(Cl)cc1)c1cccnc1Cl | 1.01 | 1.01
28 | COP(=S)(OC)Oc1cc(Cl)c(I)cc1Cl | 0.974 | 0.936
29 | CCc1ccc(C(=O)NN(C(=O)c2cc(C)cc(C)c2)C(C)(C)C)cc1 | 0.945 | 0.952
30 | COCCN(C(=O)CCl)c1c(C)cccc1C | 0.96 | 0.957
31 | COC(=O)NC(=S)Nc1ccccc1NC(=S)NC(=O)OC | 0.979 | 0.98
32 | O=C(O)COc1ccccc1 | 0.995 | 0.994
33 | O=C(O)COc1cc(Cl)c(Cl)cc1Cl | 0.966 | 1.02
34 | CCNC(=O)NC(=O)/C(C#N)=N/OC | 1.16 | 0.949
35 | ClC1=C(Cl)C(Cl)(C2(Cl)C(Cl)=C(Cl)C(Cl)=C2Cl)C(Cl)=C1Cl | 0.91 | 0.962
36 | COP(=O)(OC)C(O)C(Cl)(Cl)Cl (stereo not given) | 1 | 1.02
37 | COc1c(Cl)ccc(Cl)c1Cl | 1.01 | 0.952
38 | CCOP(=S)(OCC)Oc1ccc(Cl)cc1Cl | 1.05 | 1.04
39 | COP(=S)(OC)Oc1cc(Cl)c(Br)cc1Cl | 1.03 | 0.995
40 | COP(=S)(OC)Oc1ccc([N+](=O)[O-])c(C)c1 | 0.949 | 0.991
41 | CC(=O)CC(c1ccco1)c1c(O)c2ccccc2oc1=O (stereo not given) | 0.975 | 0.989
42 | O=P(OCCCl)(OCCCl)OCCCl | 0.928 | 1.03
43 | OC(c1ccc(Cl)cc1)(c1ccc(Cl)cc1)C(Cl)(Cl)Cl | 0.891 | 0.874
44 | CCCN(CCCl)c1c([N+](=O)[O-])cc(C(F)(F)F)cc1[N+](=O)[O-] | 0.989 | 0.928
45 | CCN(CC)C(=O)/C(Cl)=C(/C)OP(=O)(OC)OC | 1.01 | 0.994
